The target in test [1] is Lysosomal acid glucosylceramidase (Homo sapiens) (UniProt P04062). The test is described as follows: Glucocerebrosidase-p2 (AID 348; in the data active = potency below about 10 µM; note: potency is the fitted concentration of half-maximal effect). Conditions: purified GBA, blue fluorogenic substrate, 40 min. Put shortly:
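Normal human glucocerebrosidase (0.2 nM) with blue fluorogenic substrate (80 uM final) in citrate/phosphate pH 5.9 with 10mM sodium taurocholate, 0.01% tween-20; 40 min RT, NaOH/glycine stop; fluorescence Ex 365/Em 440; AC50 from a titration from 0.6 nM upwards.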

Test [2] can be described thus: AP1 Signaling Pathway (AID 357).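 Note: ME-180 reporter cells stimulated with EGF at its EC50 level; % is set by controls: 0 for no effect and ±100 for the full control effect.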 Conditions: ME-180 AP-1-bla reporter, EGF-induced, beta-lactamase ratio, 5 h; at 7.69 µM (top of the series) unless noted. A digest of the protocol: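 Beta-lactamase reporter under AP-1 response element, ME-180 background. Stimulus: EC50 EGF. Compound exposure 5 h, 37 °C. Detection: CCF4, 2.5 h RT, 460/530 nm. Values: AC50 from titration.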

Test [3] in a line: Stat Signaling Pathway (AID 446).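 Note: ME-180 cervical cancer cells given 40 pM IL-6 alongside compound; SIE-controlled beta-lactamase reporter measured as 460/530 nm FRET emission ratio; % is set by controls: 0 for no effect and ±100 for the full control effect.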 Conditions: ME-180 (cervical carcinoma) SIE beta-lactamase reporter, IL-6 stimulated, 5 h; at 7.69 µM (top of the series) unless noted. Put shortly:
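Normalization used AC90 stimulation (300 pM IL-6) and AC90 inhibition (125 nM pan-JAK inhibitor at 40 pM IL-6). The underlying signal is SIE-driven beta-lactamase in ME-180 cells after 5 h IL-6 exposure with compound.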

In test [4] the target is Glucocorticoid receptor (Homo sapiens) (UniProt P04150). Description: GR-GFP Redistribution (AID 450;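 active = compounds whose dose series gives a full or clear partial fitted curve of increased nuclear translocation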; note: potency is the fitted concentration of half-maximal effect). The conditions noted are these: U2OS GR-GFP nuclear translocation, laser cytometry, 2 h.
Chain of Glucocorticoid receptor (Homo sapiens) (P04150 whole entry, looked up): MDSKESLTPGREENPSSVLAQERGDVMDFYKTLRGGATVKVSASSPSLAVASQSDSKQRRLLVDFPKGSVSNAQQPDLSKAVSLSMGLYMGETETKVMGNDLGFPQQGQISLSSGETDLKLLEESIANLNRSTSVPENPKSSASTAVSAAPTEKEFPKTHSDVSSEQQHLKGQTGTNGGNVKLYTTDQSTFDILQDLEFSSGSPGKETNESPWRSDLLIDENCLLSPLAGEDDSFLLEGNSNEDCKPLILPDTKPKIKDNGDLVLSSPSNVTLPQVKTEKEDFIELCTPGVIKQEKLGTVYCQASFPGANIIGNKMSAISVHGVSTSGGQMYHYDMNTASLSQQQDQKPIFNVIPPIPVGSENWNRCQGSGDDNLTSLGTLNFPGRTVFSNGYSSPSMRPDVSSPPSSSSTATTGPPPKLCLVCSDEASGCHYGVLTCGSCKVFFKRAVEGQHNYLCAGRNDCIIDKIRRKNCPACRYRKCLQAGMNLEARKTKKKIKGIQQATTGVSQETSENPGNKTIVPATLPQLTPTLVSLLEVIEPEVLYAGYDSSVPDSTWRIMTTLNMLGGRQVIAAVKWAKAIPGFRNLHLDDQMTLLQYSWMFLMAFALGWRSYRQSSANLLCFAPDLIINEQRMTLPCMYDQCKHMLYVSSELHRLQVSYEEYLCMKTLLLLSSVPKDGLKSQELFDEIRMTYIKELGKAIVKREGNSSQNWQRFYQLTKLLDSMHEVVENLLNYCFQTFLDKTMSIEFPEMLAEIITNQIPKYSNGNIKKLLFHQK
For test [5] the target is unchanged. The test is described as follows: GR-EFC Redistribution (AID 451; calls by dose curve; note: potency is the fitted concentration of half-maximal effect). Conditions: CHO-K1 GR-EFC translocation, beta-gal luminescence, 2 h. A digest of the protocol:
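CHO-K1 cells stably expressing nuclear-localized β-gal enzyme acceptor and GR fused C-terminally to the enzyme donor fragment; ligand-driven nuclear translocation restores β-gal by complementation. Compounds titrated up to 46 uM final, 2 h at 37 °C; luminescence read.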

The target in test [6] is Mitogen-activated protein kinase 10 (Mus musculus) (UniProt Q61831). The test is described as follows: JNK3 AlphaScreen Assay (AID 530).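 Note: kinase came from lysate of stimulated human HepG2 cells; signal reports phosphorylation of biotinylated GST-cJun 1-79 at Ser73 with 10 µM ATP; % is set by controls: 0 for no effect and ±100 for the full control effect.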 The conditions noted are these: JNK3 lysate, c-Jun phosphorylation; series mostly up to 11.4 µM. A digest of the protocol:
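Phosphorylation of biotinylated GST-cJun(1-79) at Ser73 is measured by AlphaScreen proximity luminescence. Enzyme is JNK3 in HepG2 lysates activated with interleukin-1beta and tumor necrosis factor alpha; ATP is 10 uM final.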
(In general: In Alpha technology, singlet oxygen from a donor bead excites a nearby acceptor bead.)

Test [7] deals with 3',5'-cyclic-AMP phosphodiesterase 4B (Homo sapiens) (UniProt Q07343). The test is described as follows: qHTS Assay for Inhibitors of PDE-IV (AID 607; active = well fitted activation curve with a large enough effect in the main read-out, with a control signal flat, not every such curve was filed as active; note: % of control where 0% means no effect). The conditions noted are these: HEK293 ACTOne CNG channel cells, membrane potential fluorescence; series mostly up to 22.9 µM. Put shortly: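 HEK293 ACTOne cells with CNG channel (1000/well), endogenous PDE4; membrane potential dye, compounds up to 22.9 uM final. Fluorescence Ex 535/Em 590; RO 20-1724 (100 uM final) as reference.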
Chain of 3',5'-cyclic-AMP phosphodiesterase 4B (Homo sapiens) (Q07343 whole entry, looked up): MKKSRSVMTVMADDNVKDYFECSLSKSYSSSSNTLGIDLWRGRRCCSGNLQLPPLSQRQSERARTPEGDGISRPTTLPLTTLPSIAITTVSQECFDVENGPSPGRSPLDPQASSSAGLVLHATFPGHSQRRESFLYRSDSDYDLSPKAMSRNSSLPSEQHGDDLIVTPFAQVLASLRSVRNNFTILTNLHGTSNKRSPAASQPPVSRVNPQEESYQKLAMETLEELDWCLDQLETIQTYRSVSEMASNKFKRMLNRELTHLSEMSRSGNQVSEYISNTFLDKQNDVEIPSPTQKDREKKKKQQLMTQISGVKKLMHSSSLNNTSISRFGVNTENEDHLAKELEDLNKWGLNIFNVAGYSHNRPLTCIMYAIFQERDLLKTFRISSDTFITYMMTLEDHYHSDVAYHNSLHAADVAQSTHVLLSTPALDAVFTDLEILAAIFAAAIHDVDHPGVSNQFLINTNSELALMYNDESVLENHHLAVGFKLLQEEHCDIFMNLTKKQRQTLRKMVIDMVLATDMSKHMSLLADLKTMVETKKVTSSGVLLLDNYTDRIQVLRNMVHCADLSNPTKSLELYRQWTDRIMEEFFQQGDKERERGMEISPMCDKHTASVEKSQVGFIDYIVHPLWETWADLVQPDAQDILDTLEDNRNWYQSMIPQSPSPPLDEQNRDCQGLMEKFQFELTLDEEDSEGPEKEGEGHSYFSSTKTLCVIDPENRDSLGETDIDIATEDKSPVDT
On the technique in general: Quantitative high-throughput screening tests each substance at several concentrations.

A short description of test [8]: NFAT Signaling Pathway (AID 444).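 Note: carbachol stimulus at about its EC50 of 1 µM final; % is set by controls: 0 for no effect and ±100 for the full control effect.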 Conditions: Jurkat NFAT-bla M1, carbachol, beta-lactamase ratio, 5 h; at 7.69 µM (top of the series) unless noted. A digest of the protocol: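 Jurkat cells carrying an NFAT-driven β-lactamase reporter and co-transfected muscarinic M1 receptor were treated with compound plus carbachol (1 uM final, an EC50 level) for 5 h at 37 °C. CCF4 loading followed for 1 h at RT; 460/530 nm ratio gave %activity.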

Test [9] has as its target Cytochrome P450 3A4 (Homo sapiens) (UniProt P08684). Description: qHTS Assay for Inhibitors and Substrates of Cytochrome P450 3A4 (AID 884; active = well fitted curve in the direction sought with a large enough effect; an effect the other way counts as inactive or inconclusive; note: potency is the fitted concentration of half-maximal effect; nearly all actives have a fitted effect of over 50% in size). Conditions: recombinant CYP3A4, Luciferin-PPXE luminescence; series mostly up to 57.1 µM. Put shortly:
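Luminescent readout of luciferin produced by CYP3A4 (20 nM) dealkylation of Luciferin-PPXE, 25 uM (its KM). NADPH-driven reaction ran 60 min at RT after 10 min compound preincubation; data scaled to 57 uM ketoconazole as 100% inhibition.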

Test [10] shares this target. Description: qHTS Assay for Activators of Cytochrome P450 3A4 (AID 885; active = well fitted curve in the direction sought with a large enough effect; an effect the other way counts as inactive or inconclusive; note: nearly all actives have a fitted effect of over 65% in size). The conditions noted are these: recombinant CYP3A4, Luciferin-PPXE luminescence, 60 min; series mostly up to 11.4 µM. A digest of the protocol:
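Human CYP3A4 dealkylates Luciferin-PPXE to luciferin, which luciferase detection converts to light. Substrate was at its KM (25uM), buffer 200mM KPO4, reaction 60 min at RT.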

A number with no mark means an inactive call. Results filed as inconclusive are left out. Active and inactive are the calls of the source. Unless noted, calls come from the whole dose curve; as a rule, active = well fitted curve in either direction with a large enough effect (not every such curve was filed as active); inconclusive = small, poorly fitted or top-dose-only effect, or another doubt; inactive = flat fitted curve, though single readings scatter.

Chain of Cytochrome P450 3A4 (Homo sapiens) (P08684 whole entry, looked up): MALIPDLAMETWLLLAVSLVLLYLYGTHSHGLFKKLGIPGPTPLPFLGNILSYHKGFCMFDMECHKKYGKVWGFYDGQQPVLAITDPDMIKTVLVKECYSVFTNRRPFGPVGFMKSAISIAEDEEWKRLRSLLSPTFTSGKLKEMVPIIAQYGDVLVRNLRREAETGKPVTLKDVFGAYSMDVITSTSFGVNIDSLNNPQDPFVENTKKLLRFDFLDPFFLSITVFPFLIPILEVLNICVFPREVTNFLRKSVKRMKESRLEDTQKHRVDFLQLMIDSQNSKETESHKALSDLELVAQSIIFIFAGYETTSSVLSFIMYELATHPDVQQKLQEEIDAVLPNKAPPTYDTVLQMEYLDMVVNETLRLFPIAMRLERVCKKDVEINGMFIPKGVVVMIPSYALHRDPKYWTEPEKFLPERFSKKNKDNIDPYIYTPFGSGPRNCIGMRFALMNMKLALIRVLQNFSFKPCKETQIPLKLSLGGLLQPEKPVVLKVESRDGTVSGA
Chain of Lysosomal acid glucosylceramidase (Homo sapiens) (P04062 whole entry, looked up): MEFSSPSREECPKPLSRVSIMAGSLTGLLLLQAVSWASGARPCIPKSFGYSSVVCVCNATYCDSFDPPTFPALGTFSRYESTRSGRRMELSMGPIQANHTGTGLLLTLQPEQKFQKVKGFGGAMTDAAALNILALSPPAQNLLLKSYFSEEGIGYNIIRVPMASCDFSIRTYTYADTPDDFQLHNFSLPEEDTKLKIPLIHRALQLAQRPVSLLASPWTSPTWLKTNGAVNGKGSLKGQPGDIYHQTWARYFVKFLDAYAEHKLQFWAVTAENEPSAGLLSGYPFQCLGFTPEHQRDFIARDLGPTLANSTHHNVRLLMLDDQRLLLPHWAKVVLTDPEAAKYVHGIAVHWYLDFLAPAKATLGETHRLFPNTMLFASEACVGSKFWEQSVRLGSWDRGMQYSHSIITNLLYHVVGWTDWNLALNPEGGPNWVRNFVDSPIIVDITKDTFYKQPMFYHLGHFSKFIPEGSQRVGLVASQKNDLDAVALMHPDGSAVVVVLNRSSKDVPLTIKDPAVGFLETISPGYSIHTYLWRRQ

As to `COc1ccc2c3c(ccc2c1)N[C@H](C(=O)O)CC3`, the Potency in test [1] was above 11.4 µM; in test [4] it was above 46 µM; in test [5], above 9.22 µM. Moreover, the activity change, negative = inhibition in test [2] is -4.14%. In addition, in test [3], the activity, negative = inhibition is -6.67%. In addition, the Potency entry in test [6] and in test [7] was “inactive” each time.

As to `C[C@H](CCC(=O)O)[C@H]1CC[C@@H]2[C@H]3CC[C@H]4C[C@H](O)CC[C@@]4(C)[C@@H]3CC[C@@]21C`, the values for the Potency in test [1], in test [4] and in [5] were above 11.4 µM, above 46 µM and above 9.22 µM, respectively. Moreover, the activity change, negative = inhibition in [2] is 17.2%. Moreover, the activity, negative = inhibition in [3] is -10%. For the same compound, the Potency entry in test [6] and in test [7] was “inactive” each time.

Turning to `Cn1c(Sc2ccc(-c3cccnc3)n2C)ccc1-c1cccnc1`, the Potency in test [1] was above 11.4 µM; in test [4], above 46 µM; in [5] it was above 9.22 µM; in test [9] it was 0.631 µM (active). Further, the activity change, negative = inhibition in test [2] is 1.8%; in test [8], -29.9%. In addition, the Potency entry in [7] and in test [10] was “inactive” throughout.

On to `COc1ccc(-c2nc3cnc(N4CCNCC4)nc3n(Cc3cccc(OC)c3)c2=O)cc1`, for which the Potency in test [1] was above 11.4 µM; in [4] it was above 9.22 µM; in test [5] it was above 46 µM. Moreover, the activity change, negative = inhibition in test [2] is 109% [activator] (active); in [8], 101% [activator] (active). Also, the Potency entry in test [7] and in test [10] was “inactive” in each case.

Regarding `Clc1ccc(/C=C\c2nc(Cl)c(-c3ccc(Cl)cc3)c(Cl)n2)cc1`, the results for the Potency in test [1], in test [4] and in test [5] were above 11.4 µM, above 46 µM and above 9.22 µM, respectively. In addition, the activity change, negative = inhibition in test [2] was -5.65%. Moreover, the activity, negative = inhibition in test [3] was -0.809%. Further, the Potency result in [6] and in [7] was “inactive” in each case.

With `N=C(N)SC(c1ccccc1)c1ccccc1`, the Potency in test [1] was above 11.4 µM; in [4] it was above 46 µM; in [5], above 9.22 µM. Moreover, the activity change, negative = inhibition in test [2] was 6.69%. Also, in test [3], the activity, negative = inhibition was 0.795%. The Potency result in test [6] and in [7] was “inactive” throughout.

`C=C(CC(=O)O)C(=O)O` (tested in a mixture with another compound): the Potency in [1] was above 11.4 µM; in test [4], above 46 µM; in test [5], above 9.22 µM. The activity change, negative = inhibition in test [2] is 6.49%. Further, the activity, negative = inhibition in test [3] is -4.69%. Besides, the Potency entry in test [6] and in test [7] was “inactive” in each case.

`Cc1cccc(C(=O)O)c1C[C@H]1NCC[C@H]2c3ccccc3N[C@@H]12`: the results for the Potency in test [1], in [4] and in test [5] were above 11.4 µM, above 46 µM and above 9.22 µM, respectively. For the same compound, the activity change, negative = inhibition in [2] is 29.4%. For the same compound, in test [3], the activity, negative = inhibition was 4.38%. The Potency result in test [6] and in test [7] was “inactive” each time.

For the compound `CNc1ncnc(Sc2nc(N)nc3nc[nH]c23)c1[N+](=O)[O-]`, the Potency in test [1] was above 11.4 µM; in test [4], above 46 µM; in [5] it was above 9.22 µM. Moreover, in [2], the activity change, negative = inhibition is -9.31%. For the same compound, the activity, negative = inhibition in test [3] is 21.1%. Also, the Potency result in test [6] and in test [7] was “inactive” each time.

Source of the values: PubChem BioAssay (NCATS).
